In PubChem BioAssay (NCATS):
Records with an inconclusive call do not appear. Calls of active or inactive are those of the source. Unless noted, calls follow the shape of the dose curve; as a rule, active = well fitted curve in the direction sought with a large enough effect; inconclusive = small, poorly fitted or top-dose-only effect, or another doubt; inactive = no such curve, though single readings can be large; an effect the other way counts as inactive or inconclusive.

What was measured:
[1] = NS1 protein of Zika virus - qHTS assay to identify small molecule inhibitors in human HEK 293 cells (AID 1347053);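 also: plate controls were infected untreated cells for no effect and uninfected cells for full effect; nearly all actives have a fitted effect of over 55% in size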
Outline: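 HEK 293; 20 h pre-culture, 37 C/5% CO2; cpd 1 h pre-infection; ZIKV MR766, MOI = 0.5, 24 h, 37 C; TR-FRET NS1 readout (two anti-NS1 Abs); norm. to no-virus vs infected.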

[2] = molecular target: T1, Tyrosine-protein phosphatase non-receptor type substrate 1 (Homo sapiens) + Leukocyte surface antigen CD47 (Homo sapiens) (UniProt P78324+Q08722); experiment: CD47-SIRPalpha protein protein interaction - HTRF assay qHTS validation (AID 1347058; active = well fitted curve in the direction sought with a large enough effect in the signal ratio, not every such curve was filed as active; the % refers to the signal ratio;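 also: recombinant soluble extracellular CD47 with His tag and biotinylated SIRPalpha domains; 0% is about no effect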)
Outline: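 TR-FRET read (Ch1/Ch2 ratio) of soluble extracellular CD47 and Avi-biotinylated SIRPalpha domains in PBS pH 7.4 with 0.05% IGEPAL; 7-point compound titration. Sequential 30 min room-temperature steps; non-biotinylated SIRPalpha as control inhibitor.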

[3] = molecular target: T1, Tyrosine-protein phosphatase non-receptor type substrate 1 (Homo sapiens) + Leukocyte surface antigen CD47 (Homo sapiens); experiment: CD47-SIRPalpha protein protein interaction - Alpha assay qHTS validation (AID 1347059);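 also: bead proximity luminescence from CD47 binding SIRPalpha after compound preincubation with SIRPalpha; % is scaled to controls: 0 for no effect and ±100 for the full control effect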
Outline: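 Binding is measured by AlphaScreen proximity: Ni-NTA acceptor beads capture His-CD47, streptavidin donor beads capture biotin-SIRPalpha. Each of three additions (SIRPalpha with compound, CD47, beads) incubates 30 min at room temperature protected from light.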

[4] = molecular target: Parathyroid hormone/parathyroid hormone-related peptide receptor (Homo sapiens) (UniProt Q03431); experiment: qHTS for PTHR1 Agonists: Optimization Screen against the NCGC LOPAC library (AID 1347079);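 also: GloSensor cAMP luminescence in HEK-293 GP2 cells expressing human PTHR1 with IBMX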; also: potency is read from the fitted curve at half-maximal effect
Outline: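 Agonist readout: GloSensor cAMP luminescence, read after 15 min at room temperature. HEK-293-derived GP2 line carries PTHR1; compounds tested as a titration for 1 hr at 37C in presence of IBMX. M-PTH (1-15) served as control.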

[5] = molecular target: N-terminal Xaa-Pro-Lys N-methyltransferase 1 (Homo sapiens) (UniProt Q9BV86); experiment: qHTS Assay for Inhibitors of N-terminal methyltransferase 1 (NTMT1): LOPAC validation of the NTMT1 SAHH-coupled ThioGlo3 Assay (AID 1347143);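 also: SAH from peptide methylation measured as thiol fluorescence via SAHH coupling and ThioGlo3; nearly all actives have a fitted effect of over 70% in size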; also: potency is read from the fitted curve at half-maximal effect
Outline: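 Inhibition of NTMT1 methylation of peptide SPKRIA is followed by converting SAH with SAHH and labelling the released thiol with ThioGlo3. Plates are read at 340/450nm before and 30 min after reagent addition, both at room temperature.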

[6] = tested on: Zika virus NS2B-NS3 protease (unlinked); experiment: Optimization of GU AMC qHTS for Zika virus inhibitors: Unlinked NS2B-NS3 protease assay (AID 1347151); also: nearly all actives have a fitted effect of over 80% in size; also: potency is read from the fitted curve at half-maximal effect
Outline: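 Fluorescence gain (340/450 nm) over 15 min at room temperature, ~20% conversion, gave percent inhibition fitted to a 4-parameter Hill equation; enzyme was unlinked NS2B-NS3 (25 nM final), pH 8.0 Tris buffer.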

[7] = tested on: Zika virus NS2B-NS3 protease; experiment: Primary screen GU AMC qHTS for Zika virus inhibitors (AID 1347154);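 also: 0% = no-inhibitor control and -100% = no-enzyme control; nearly all actives have a fitted effect of over 70% in size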
Outline: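 Fluorogenic AMC-substrate cleavage by noncovalent NS2B-NS3 protease complex (25 nM, pH 8.0 Tris buffer with Tween 20) followed for 15 minutes at room temperature (~20% conversion). Percent inhibition from ex340/em450 signal change, fitted by 4-parameter Hill equation.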

[8] = molecular target: Lysine-specific demethylase 5B (Homo sapiens) (UniProt Q9UGL1); experiment: Optimization screen for KDM5B Histone Demethylases FDH coupled qHTS against the LOPAC library (AID 1347166); conditions: KDM5B demethylation, FDH-coupled NADH fluorescence (FDH is formaldehyde dehydrogenase); at 57.5 µM (top of the series); also: 0% is about no effect
Outline: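 KDM5BDeltaAP (200nM final) preincubated 10 min with compound, then 12.5uM H3K4Me3, 25uM a-ketoglutarate, ascorbate, Fe(II), NAD+ and FDH added; 50mM HEPES pH 7.5, 0.01% Tween-20. NADH fluorescence (340/450 nm) change over 30 min, room temperature.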

[9] = molecular target: T1, Tyrosine-protein phosphatase non-receptor type substrate 1 (Homo sapiens) + Leukocyte surface antigen CD47 (Homo sapiens); experiment: CD47-SIRPalpha protein protein interaction - LANCE assay qHTS validation (AID 1347057; active = well fitted curve in the direction sought with a large enough effect in the signal ratio, with a control signal flat, not every such curve was filed as active; the % refers to the signal ratio)
Outline: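 First, His-tagged CD47 and Eu-labelled anti-His antibody met the compound for 30 min; next, site-specifically biotinylated SIRPalpha was added for 30 min; finally streptavidin-APC was added before reading the TR-FRET ratio.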

[10] = ZIKV-mCherry secondary qHTS for Zika virus inhibitors (AID 1347158); also: top concentration of the series differs between compounds
Outline: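 Vero, 5,000 cells/well, o/n 37 °C; cpd pin-transferred in DMSO; ZIKV-mCherry MOI 1, 48-72 h 37 °C; 32% PFA stock fix, Hoechst; imaged 10x DAPI/mCherry; mCherry+ threshold 450 RFU; % infection.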

[11] = tested on: Zika virus NS2B-NS3 protease (linked); experiment: 384 well plate NINDS AMC confirmatory qHTS for Zika virus inhibitors (AID 1347163); also: potency is read from the fitted curve at half-maximal effect; nearly all actives have a fitted effect of over 50% in size
Outline: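 Linked NS2B-NS3 protease (final 5 nM, 30 nM or 60 nM) was preincubated with compounds (final up to 1 mM) for ~15 minutes. Ac-VKTGKR-AMC substrate (final 30 microM) then reacted for 25 minutes at room temperature in the dark. Fluorescence (ex 355/em 460 nm) was normalized to no-enzyme and no-inhibitor controls.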

[12] = Tertiary RLuc qRT-PCR qHTS assay for Zika virus inhibitors (AID 1347169); also: top concentration of the series differs between compounds; % is scaled to controls: 0 for no effect and ±100 for the full control effect; nearly all actives have a fitted effect of over 55% in size
Outline: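 Orthogonal cell-based readout: luminescence measured 1-1.5 hrs after adding live-cell Renilla substrate to Vero cells that had been infected with ZIKV-RLuc (MOI 1-2) post-compound, incubated 48-72 hrs at 37 degrees C.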

[13] = tested on: Zika virus NS2B-NS3 protease (unlinked complex); experiment: Confirmatory screen GU AMC qHTS for Zika virus inhibitors (AID 1347153);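 also: percent inhibition with 0% = no inhibitor control and 100% = no enzyme control; nearly all actives have a fitted effect of over 70% in size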
Outline: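 Unlinked enzyme 25 nM, Tris pH 8.0/0.01% Tween 20; cpd 15 min RT, dark; + AMC substrate 10 µM (Km 18.3 µM); 340/450 nm read at t0 and 15 min; % inhibition → 4-param fit.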

[14] = HepG2 cells viability qHTS for Zika virus inhibitors (AID 1347168); also: % is scaled to controls: 0 for no effect and ±100 for the full control effect
Outline: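 Compounds were tested in concentration series on cells grown in DMEM containing 4% FBS. After 24 to 48 hours, cellular ATP was measured by luminescence with CellTiter Glo.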

[15] = Confirmatory screen NINDS Rhodamine qHTS for Zika virus inhibitors (AID 1347161);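 also: purified Zika NS2B-NS3 protease with linked NS2B cofactor domain and Rhodamine110 peptide substrate; plate controls were no-inhibitor control for no effect and no-enzyme control for full effect; nearly all actives have a fitted effect of over 60% in size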
Outline: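 Purified linked NS2B-NS3 protease (NS2B hydrophilic domain joined to NS3 protease by flexible linker), 25 nM in 10 mM Tris-HCl pH 8.0, 0.01% Tween 20. Compounds titrated, 15 min preincubation at room temperature; 1.5 microM Rhodamine110 substrate, FITC fluorescence change over 15 min.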

Chain of Parathyroid hormone/parathyroid hormone-related peptide receptor (Homo sapiens) (Q03431 whole entry, looked up): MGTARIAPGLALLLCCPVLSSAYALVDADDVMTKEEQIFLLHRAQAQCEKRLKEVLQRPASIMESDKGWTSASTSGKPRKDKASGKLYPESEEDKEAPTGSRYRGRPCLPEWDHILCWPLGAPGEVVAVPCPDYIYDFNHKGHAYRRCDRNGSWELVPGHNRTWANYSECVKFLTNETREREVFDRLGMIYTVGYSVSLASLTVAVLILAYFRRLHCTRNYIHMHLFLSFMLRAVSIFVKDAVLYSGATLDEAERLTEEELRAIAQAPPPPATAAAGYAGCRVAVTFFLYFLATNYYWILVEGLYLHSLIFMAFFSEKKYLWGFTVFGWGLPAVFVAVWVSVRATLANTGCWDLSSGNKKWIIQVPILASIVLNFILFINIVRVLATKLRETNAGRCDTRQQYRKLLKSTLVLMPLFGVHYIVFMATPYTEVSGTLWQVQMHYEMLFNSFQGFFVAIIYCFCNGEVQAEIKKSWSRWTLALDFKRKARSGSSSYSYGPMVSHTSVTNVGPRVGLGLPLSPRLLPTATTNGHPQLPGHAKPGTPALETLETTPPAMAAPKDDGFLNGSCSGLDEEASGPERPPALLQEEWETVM
Chain of N-terminal Xaa-Pro-Lys N-methyltransferase 1 (Homo sapiens) (Q9BV86 whole entry, looked up): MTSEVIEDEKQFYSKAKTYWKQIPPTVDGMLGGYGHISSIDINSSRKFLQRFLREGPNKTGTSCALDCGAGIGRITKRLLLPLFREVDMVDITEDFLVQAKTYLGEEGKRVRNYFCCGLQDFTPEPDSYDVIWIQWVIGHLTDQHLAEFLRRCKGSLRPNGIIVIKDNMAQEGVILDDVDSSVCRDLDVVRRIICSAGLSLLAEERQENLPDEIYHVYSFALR
Chain of Lysine-specific demethylase 5B (Homo sapiens) (Q9UGL1 whole entry, looked up): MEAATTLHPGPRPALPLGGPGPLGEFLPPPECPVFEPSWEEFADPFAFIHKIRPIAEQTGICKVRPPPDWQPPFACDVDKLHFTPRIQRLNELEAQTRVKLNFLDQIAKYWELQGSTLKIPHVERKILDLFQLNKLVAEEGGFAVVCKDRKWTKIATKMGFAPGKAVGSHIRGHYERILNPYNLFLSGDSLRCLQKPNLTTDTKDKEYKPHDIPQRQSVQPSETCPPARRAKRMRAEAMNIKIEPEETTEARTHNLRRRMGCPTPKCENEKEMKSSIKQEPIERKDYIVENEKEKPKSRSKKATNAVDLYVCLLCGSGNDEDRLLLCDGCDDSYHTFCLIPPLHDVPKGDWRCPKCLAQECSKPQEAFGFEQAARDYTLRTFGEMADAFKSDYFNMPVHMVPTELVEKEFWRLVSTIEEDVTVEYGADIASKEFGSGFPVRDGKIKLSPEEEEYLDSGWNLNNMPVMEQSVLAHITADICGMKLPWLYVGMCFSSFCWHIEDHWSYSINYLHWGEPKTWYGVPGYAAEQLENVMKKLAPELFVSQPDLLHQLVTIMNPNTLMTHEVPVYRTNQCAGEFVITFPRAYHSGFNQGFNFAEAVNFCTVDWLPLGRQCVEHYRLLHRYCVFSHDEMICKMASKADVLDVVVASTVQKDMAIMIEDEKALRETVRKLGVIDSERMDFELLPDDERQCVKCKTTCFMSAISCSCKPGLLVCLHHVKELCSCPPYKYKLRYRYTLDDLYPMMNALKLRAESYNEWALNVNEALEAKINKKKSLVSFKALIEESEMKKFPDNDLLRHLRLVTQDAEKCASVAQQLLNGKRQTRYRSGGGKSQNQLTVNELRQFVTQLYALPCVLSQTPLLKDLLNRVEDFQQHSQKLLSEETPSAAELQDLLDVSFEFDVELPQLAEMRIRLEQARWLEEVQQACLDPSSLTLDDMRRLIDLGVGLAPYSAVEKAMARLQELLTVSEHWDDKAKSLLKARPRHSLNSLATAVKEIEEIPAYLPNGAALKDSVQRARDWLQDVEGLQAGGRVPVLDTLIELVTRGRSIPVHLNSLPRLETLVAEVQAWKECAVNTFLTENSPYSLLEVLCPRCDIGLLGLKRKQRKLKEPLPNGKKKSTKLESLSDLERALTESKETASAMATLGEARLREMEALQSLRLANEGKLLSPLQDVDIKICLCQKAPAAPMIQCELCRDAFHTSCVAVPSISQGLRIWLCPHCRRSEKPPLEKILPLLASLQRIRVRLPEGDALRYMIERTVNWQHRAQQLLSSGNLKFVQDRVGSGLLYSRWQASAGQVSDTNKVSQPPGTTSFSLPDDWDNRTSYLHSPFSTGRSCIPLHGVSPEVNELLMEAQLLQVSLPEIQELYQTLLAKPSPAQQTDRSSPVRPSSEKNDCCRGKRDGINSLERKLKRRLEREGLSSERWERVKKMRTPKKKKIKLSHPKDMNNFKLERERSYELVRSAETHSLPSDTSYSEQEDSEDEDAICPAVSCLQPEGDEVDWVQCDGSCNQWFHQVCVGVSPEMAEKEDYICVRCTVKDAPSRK
T1 sequence (P78324 whole entry, looked up, the tested form may be a part): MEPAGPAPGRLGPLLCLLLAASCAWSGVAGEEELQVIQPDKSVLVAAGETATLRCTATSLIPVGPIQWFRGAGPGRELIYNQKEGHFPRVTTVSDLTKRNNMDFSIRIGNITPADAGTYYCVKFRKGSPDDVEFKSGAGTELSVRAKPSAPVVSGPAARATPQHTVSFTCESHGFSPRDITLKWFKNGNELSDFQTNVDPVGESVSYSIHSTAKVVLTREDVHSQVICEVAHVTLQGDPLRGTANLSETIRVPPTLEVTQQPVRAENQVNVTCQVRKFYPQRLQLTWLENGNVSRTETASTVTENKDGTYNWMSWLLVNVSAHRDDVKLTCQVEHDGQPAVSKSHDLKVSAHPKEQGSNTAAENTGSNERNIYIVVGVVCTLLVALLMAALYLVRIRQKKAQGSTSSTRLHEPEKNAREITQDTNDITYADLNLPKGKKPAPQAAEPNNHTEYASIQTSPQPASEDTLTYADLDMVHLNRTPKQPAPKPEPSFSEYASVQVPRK
T1 sequence (Q08722 whole entry, looked up, the tested form may be a part): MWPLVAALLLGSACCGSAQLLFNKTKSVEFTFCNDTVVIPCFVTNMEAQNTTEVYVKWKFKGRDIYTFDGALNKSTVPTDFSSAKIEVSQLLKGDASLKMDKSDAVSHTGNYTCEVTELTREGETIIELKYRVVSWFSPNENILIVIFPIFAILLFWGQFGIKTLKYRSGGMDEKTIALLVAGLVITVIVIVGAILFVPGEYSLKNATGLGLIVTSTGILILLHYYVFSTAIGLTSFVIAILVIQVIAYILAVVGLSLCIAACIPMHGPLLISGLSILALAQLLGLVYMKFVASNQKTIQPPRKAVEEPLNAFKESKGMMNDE

CC(C)Cn1c(=O)n(C)c(=O)c2[nH]cnc21
inactive: Potency [1] | outcome [2] | Potency [3] | Potency [5] | Potency [6] | Potency [7] | activity, negative = inhibition [8] -4.21%
active: Potency [4] 4.23 µM

CC(=O)O[C@H]1Cc2ccccc2N(C(N)=O)c2ccccc21
inactive: Potency [1] | outcome [2] | Potency [3] | Potency [4] | Potency [5] | Potency [6]

N[C@@H](Cc1ccc(F)cc1)C(=O)O
inactive: Potency [1] | outcome [2] | Potency [3] | Potency [4] | Potency [5] | Potency [6] | activity, negative = inhibition [8] -14.8%

Cc1ccc2c(c1)C(N1CCN(C)CC1)=Nc1cccnc1N2
inactive: Potency [1] | Potency [9] | Potency [3] | Potency [4] | Potency [5] | Potency [6] | activity, negative = inhibition [8] -6.11%

OC[C@H]1O[C@@H](n2cnc3cncnc32)[C@H](O)[C@@H]1O
active: Potency [5] 3.16 µM
inactive: Potency [1] | outcome [2] | Potency [3] | Potency [4] | Potency [6] | activity, negative = inhibition [8] -2.2%

O=C(O)c1ccccc1Nc1ccccc1
inactive: Potency [1] | Potency [9] | Potency [3] | Potency [4] | Potency [6] | Potency [7] | activity, negative = inhibition [8] -9.73%

CCN(c1nc(N)c(C(=O)N=C(N)N)nc1Cl)C(C)C
inactive: Potency [1] | Potency [9] | Potency [3] | Potency [4] | Potency [5] | activity, negative = inhibition [8] -3.16%

Oc1ccc(/C=C/c2ccc(/C=C/c3ccc(O)cc3)c(Br)c2)cc1
inactive: Potency [1] | Potency [9] | Potency [3] | Potency [4] | Potency [5] | activity, negative = inhibition [8] 662%

C=CC[C@H](N)C(=O)O
inactive: Potency [1] | outcome [2] | Potency [3] | Potency [4] | Potency [5] | Potency [6] | activity, negative = inhibition [8] -4.4%

COc1cc(C(O)CO)ccc1O (stereo not given)
inactive: Potency [1] | outcome [2] | Potency [3] | Potency [4] | Potency [5] | Potency [6] | activity, negative = inhibition [8] -5.15%

O=c1[nH]c(=O)c2nc3ccccc3nc2[nH]1
inactive: Potency [1] | Potency [9] | Potency [3] | Potency [4] | Potency [7]
active: Potency [5] 56.2 µM

Cc1nc(N=Nc2cc(S(=O)(=O)O)c3cc([N+](=O)[O-])cc(S(=O)(=O)O)c3c2)c(COP(=O)(O)O)c(C=O)c1O
active: Potency [5] 56.2 µM | Potency [11] 31.6 µM
inactive: Potency [1] | Potency [9] | Potency [3] | Potency [4] | Potency [10] | activity, negative = inhibition [8] -12.7% | Potency [12]

Cc1cccc(C)c1OCC(N)C(C)C (stereo not given)
active: Potency [5] 50.1 µM
inactive: Potency [1] | outcome [2] | Potency [3] | Potency [4] | Potency [6] | activity, negative = inhibition [8] -17.4%

O=C(O)/C(=C/c1c(C(=O)O)[nH]c2cc(Cl)cc(Cl)c12)c1ccccc1
inactive: Potency [1] | Potency [9] | Potency [3] | Potency [4] | Potency [5] | Potency [6] | activity, negative = inhibition [8] -2.54%

N=C(N)SCCN
inactive: Potency [1] | outcome [2] | Potency [3] | Potency [4] | Potency [5] | Potency [6] | activity, negative = inhibition [8] -12%

NC(Cc1cccc(-c2ccccc2CP(=O)(O)O)c1)C(=O)O (stereo not given)
inactive: Potency [1] | outcome [2] | Potency [3] | Potency [4] | Potency [5] | Potency [6] | activity, negative = inhibition [8] -9.93%

NC(N)=NC(N)=Nc1ccccc1
inactive: Potency [1] | outcome [2] | Potency [3] | Potency [4] | Potency [5] | Potency [6] | Potency [7] | activity, negative = inhibition [8] -3.27%

CCc1ccc2c(-c3cccc(Cl)c3)nc(=O)n(CC)c2n1
active: Potency [4] 2.67 µM | Potency [6] 26.7 µM
inactive: Potency [1] | Potency [9] | Potency [3] | Potency [13] | Potency [7] | outcome [14]

N#CC(C#N)=C(N)/C(C#N)=C/c1ccc(O)cc1
inactive: Potency [1] | Potency [9] | Potency [3] | Potency [4] | Potency [6] | activity, negative = inhibition [8] -9.24%

CC[C@H](NC(=O)c1c(C)c(-c2ccccc2)nc2ccccc12)c1ccccc1
inactive: Potency [1] | Potency [9] | Potency [3] | Potency [4] | Potency [5] | Potency [7] | activity, negative = inhibition [8] -4.22%

CN1CCN(c2nc3cc(C(F)(F)F)ccc3n3cccc23)CC1
inactive: Potency [1] | outcome [9] | Potency [4] | Potency [7]
active: Potency [5] 39.8 µM

CCCCCCC/C=C\CCCCCCCCC(=O)O
active: Potency [6] 21.2 µM
inactive: Potency [1] | outcome [2] | Potency [3] | Potency [4] | Potency [5]

Cn1cc(C(F)(F)F)nc1-c1ccc(OCC(O)CNCCOc2ccc(O)c(C(N)=O)c2)cc1 (stereo not given)
active: Potency [5] 56.2 µM | Potency [6] 26.7 µM
inactive: Potency [1] | outcome [2] | Potency [3] | Potency [4] | Potency [15] | activity, negative = inhibition [8] -27.4% | outcome [14] | Potency [12]

Clc1nccc2c1ccc1ccccc12
active: Potency [5] 50.1 µM
inactive: Potency [1] | outcome [2] | Potency [3] | Potency [4] | activity, negative = inhibition [8] 2.06%

CN(CC[C@@H](Oc1ccc(C(F)(F)F)cc1)c1ccccc1)CC(=O)O
inactive: Potency [1] | outcome [2] | Potency [3] | Potency [4] | Potency [5] | Potency [6] | activity, negative = inhibition [8] -7.4%

O=[N+]([O-])c1cccc2c(Br)[nH]nc12
inactive: Potency [1] | Potency [9] | Potency [3] | Potency [6] | Potency [7] | activity, negative = inhibition [8] -1.9%

N#CC(=C(\N)Sc1ccccc1N)/C(C#N)=C(/N)Sc1ccccc1N
active: Potency [5] 56.2 µM
inactive: Potency [1] | Potency [9] | Potency [3] | activity, negative = inhibition [8] -5.86%
